SMILES strings stand for the structures. Records with an inconclusive call do not appear. Where a call stands in place of a potency, no number is given. Calls of active or inactive are those of the source. Calls follow the shape of the dose curve; as a rule, active = well fitted inhibition curve with a large enough effect; inconclusive = small, poorly fitted or top-dose-only effect; inactive = no such curve, though single readings can be large or run the other way.

In the experiment the target is Retinaldehyde dehydrogenase 3 (Homo sapiens) (UniProt P47895). Kind of experiment: qHTS for Inhibitors of the Aldehyde Dehydrogenase Family (ALDH1A3) Primary screen (AID 2061315). The conditions noted are these: ALDH inhibition qHTS; series mostly up to 56 µM. In general terms: In qHTS, concentration-response curves come from the screen itself.
In the case of `COCCCc1cc(F)c(S(=O)(=O)N2CCN(S(=O)(=O)c3ccc4c(c3)OCCO4)CC2)cc1F`, the Potency entry was “inactive”.
The value for `Cc1cccc(CNc2ncnc3ccc(-c4cccc(Cl)c4)cc23)c1` was “inactive”.
The value for `O=S(=O)(c1ccc2ccccc2c1)N1CCN(S(=O)(=O)c2c(F)cccc2F)CC1` was “inactive”.
The value for `Cc1ccc(C[C@H](C(=O)O)N2C(=O)c3ccc(C(=O)O)cc3C2=O)cc1` was “inactive”.
As to `S=C(NCCCc1cnc[nH]1)NCCCN(Cc1ccc(Cl)cc1)c1ccc(Br)cn1`, the Potency result was “inactive”.
For the compound `Cc1ccccc1S(=O)(=O)Nc1cnccc1C(=O)Nc1nc(-c2ccccc2)cs1`, the Potency entry is “inactive”.
The value for `Cc1cc(OCCCSc2nc(-c3ccc(C(C)(C)C)cc3)nc3cc(=O)[nH]n23)ccc1Cl` was “inactive”.
The value for `Cc1cccc(-n2cnc3cc(C(=O)N4CCC(C#N)CC4)ccc32)c1` was “inactive”.
Then `COc1ccc(C(=O)Nc2ccc(-c3nc4ccccc4[nH]3)cc2)cc1F`, with “inactive”; and `Cc1ccc(S(=O)(=O)Nc2cc3c(cc2C(=O)Nc2nc(-c4ccccc4)cs2)OCO3)cc1`, with “inactive”.
`O=C(c1ccc2c(c1)ncn2-c1ccccc1)N1CCCCC1`: the Potency entry is “inactive”.
The value for `CCOc1ccc(CCNC(=O)c2cccc(C(=O)c3ccccc3)c2)cc1OCC` was “inactive”; that for `N#Cc1nc(Nc2ccc(Br)cc2)nc(NC2CCCC2)n1` was “inactive”; that for `CC(C)CN1CCN(C(=O)COC(=O)c2ccc(S(C)(=O)=O)c([N+](=O)[O-])c2)CC1` was “inactive”.
The value for `Cc1ccc(OCCn2c(CCNC(=O)CCc3ccccc3Br)nc3ccccc32)cc1` was “inactive”; that for `CN(C)[S+](=O)([O-])c1ccc(-c2ccc(=O)n(CC(=O)NCCc3ccccc3)n2)cc1` was “inactive”.
Then `Cc1ccc(OCCn2c(CCNC(=O)C3CCN(C(=O)OC(C)(C)C)CC3)nc3ccccc32)cc1`, with “inactive”; and `NC(=O)C1CCN(c2nc(-c3ccccc3F)cs2)CC1`, with “inactive”.
As for `O=C(Nc1ccc(Cl)nc1)Nc1nnc(-c2ccncc2)s1`, the Potency result is “inactive”.
The value for `Cn1cnc(S(=O)(=O)Nc2cnccc2C(=O)Nc2nc(-c3ccccc3)cs2)c1` was “inactive”; that for `COc1cc(O)c(C(CC(=O)N2CCCC(C)C2)c2ccc(OC)c(OC)c2)c(OC)c1` (stereo not given) was “inactive”; that for `Cc1nc(NC2CCCCC2)c2nc(-c3ccccc3)n(CCCN3CCCCC3C)c2n1` (stereo not given) was “inactive”.
Then `Cc1cccc(-n2cnc3cc(C(=O)NC(C)(C)C)ccc32)c1`, with “inactive”; and `Cc1ccc(S(=O)(=O)N(C)c2ccccc2C(=O)Nc2nc(-c3ccccc3)cs2)cc1`, with “inactive”.
Then `COc1ccccc1CNC(=O)Nc1nnc(-c2ccncc2)s1`, with “inactive”.
Turning to `COc1ccc(-c2ccc(NC(=O)c3cccs3)cn2)cc1`, the Potency entry is “inactive”.
`O=C(NCCc1nc2ccccc2[nH]1)C1CCCCC1`: the Potency entry was “inactive”.
Then `O=S(=O)(c1ccc(Cl)cc1)N1CCN(S(=O)(=O)c2ccc3c(c2)OCCO3)CC1`, with “inactive”; and `O=c1c2[nH]c3cc(Br)sc3c2cnn1Cc1ccccc1F`, with “inactive”; and `COc1cc(O)c(C(CC(=O)N2CCC(Cc3ccccc3)CC2)c2ccc(OC)c(OC)c2)c(OC)c1` (stereo not given), with “inactive”.
The value for `Cc1ccc(S(=O)(=O)Nc2cc(C)ccc2C(=O)Nc2nc(-c3ccccc3)cs2)cc1` was “inactive”.
Then `Cc1nc(N2CCOCC2)c2nc(-c3ccccc3)n(CCCN(C)C)c2n1`, with “inactive”; and `Cc1c(P(=S)(c2ccccc2)c2ccccc2)[n+]2ccccc2n1CCCCc1ccccc1`, with “inactive”; and `CC(C)Nc1nc(C#N)nc(Nc2ccccc2)n1`, with “inactive”.
For `CCOC(=O)c1cccc(NC(=O)Nc2nnc(-c3ccncc3)s2)c1`, the Potency result is “inactive”.
In the case of `Cc1ccc(S(=O)(=O)Nc2ccc(C(=O)Nc3nc(-c4ccc(Cl)cc4)cs3)cc2)cc1`, the Potency result is “inactive”.
Then `Cc1cnccc1-c1nc(Nc2ccc(F)c(F)c2)c2ccccc2n1`, with “inactive”; and `COc1cc(F)c(S(=O)(=O)N2CCCN(S(=O)(=O)c3ccc(N)cc3)CC2)c(F)c1`, with “inactive”.
In the case of `Cc1ccc(-c2ccc(CNc3nc(-c4ccccc4C(C)C)nc4ccccc34)cc2)cn1`, the Potency entry is “inactive”.
The value for `CCCn1c(C)nc2c(N(CCN(CC)CC)CCN(CC)CC)nc(C)nc21` was “inactive”.
